# Values joined by “and” are separate entries in the source; they are usually repeats but may differ in a detail not shown here. Identical values can stand only once. Inconclusive results are not listed. Where a call stands in place of a potency, no number is given. Active and inactive are the calls of the source. Calls follow the shape of the dose curve; as a rule, active = well fitted inhibition curve with a large enough effect; inconclusive = small, poorly fitted or top-dose-only effect; inactive = flat fitted curve, though single readings scatter.
# System: Zika virus NS2B-NS3 protease
# Test: Primary screen GU AMC qHTS for Zika virus inhibitors (AID 1347154); also: nearly all actives have a fitted effect of over 70% in size
# Settings: Zika NS2B-NS3 unlinked protease, AMC fluorogenic substrate; series mostly up to 54.1 µM
# Procedure, shortened: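 Fluorogenic AMC-substrate cleavage by noncovalent NS2B-NS3 protease complex (25 nM, pH 8.0 Tris buffer with Tween 20) followed for 15 minutes at room temperature (~20% conversion). Percent inhibition from ex340/em450 signal change, fitted by 4-parameter Hill equation.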
# Potency is read from the fitted curve at half-maximal effect.
row,SMILES,Potency
1,CN(CCOc1ccc(CC2SC(=O)NC2=O)cc1)c1ccccn1 (centres undefined),inactive
2,S=P(N1CC1)(N1CC1)N1CC1,inactive
3,Cn1nnc2c(C(N)=O)ncn2c1=O,inactive
4,CC(C)C1CCC(C(=O)N[C@H](Cc2ccccc2)C(=O)O)CC1 (some centres undefined),inactive
5,CCOC(=O)c1ccc(C#Cc2ccc3c(c2)C(C)(C)CCS3)nc1,31.6 µM (active) and 21.5 µM (active)
6,COCCCOc1cc(C[C@@H](C[C@H](N)[C@@H](O)C[C@H](C(=O)NCC(C)(C)C(N)=O)C(C)C)C(C)C)ccc1OC,inactive
7,NNC(=O)c1ccncc1,inactive
8,CC(C)Cn1cnc2c(N)nc3ccccc3c21,inactive
9,C[C@]12C=CC(=O)C=C1CC[C@@H]1[C@@H]2C(=O)C[C@@]2(C)[C@H]1CC[C@]2(O)C(=O)CO,inactive
10,CCN[C@H]1C[C@H](C)S(=O)(=O)c2sc(S(N)(=O)=O)cc21,inactive
11,COC(c1ccccc1)(c1ccccc1)[C@H](Oc1nc(C)cc(C)n1)C(=O)O,inactive
12,C#CCN[C@@H]1CCc2ccccc21,inactive
13,CCCOc1ccc(C(=O)OCCN(CC)CC)cc1N,inactive
14,NS(=O)(=O)c1cc2c(cc1Cl)NC(C(Cl)Cl)NS2(=O)=O (centres undefined),inactive
15,CC(C)C[C@H](NC(=O)[C@H](CCc1ccccc1)NC(=O)CN1CCOCC1)C(=O)N[C@@H](Cc1ccccc1)C(=O)N[C@@H](CC(C)C)C(=O)[C@@]1(C)CO1,inactive
16,CNNCc1ccc(C(=O)NC(C)C)cc1,inactive
17,NCCCC(O)(P(=O)(O)O)P(=O)(O)O,inactive
18,O=c1oc2c(O)c(O)cc3c(=O)oc4c(O)c(O)cc1c4c23,496 nM (active) and 1.92 µM (active)

# System: not listed separately
# Test: qHTS to identify inhibitors of the type 1 interferon - major histocompatibility complex class I in skeletal muscle: primary screen against the NCATS Pharmaceutical Collection (AID 1347407);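 also: luminescence of HiBiT knocked into endogenous HLA-B as interferon-induced MHC class I level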
# Settings: human skeletal muscle cells, IFN-b-induced MHC-I HiBiT luminescence, 24 h; series mostly up to 45.9 µM
# Procedure, shortened: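 Immortalized human myoblasts (C25cl48) with HiBiT knocked into endogenous HLA-B*08:01 were stimulated with 4.0 ng/ml IFN-beta and treated with compounds ([…] top 46 uM) for 24 hrs at 37 C. HiBiT lytic luminescence read.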
row,SMILES,Potency
1,CC(C)(C#N)c1cc(Cn2cncn2)cc(C(C)(C)C#N)c1,inactive
2,C[C@@H]1CN(c2c(F)c(N)c3c(=O)c(C(=O)O)cn(C4CC4)c3c2F)C[C@H](C)N1,inactive
3,O=S(=O)(O)CCS,inactive
4,Oc1c(Cl)cc(Cl)c2cccnc12,inactive
5,CN(Cc1cc(Br)cc(Br)c1N)C1CCCCC1,inactive
6,Cc1oc(=O)oc1CN1CCN(c2cc3c(cc2F)c(=O)c(C(=O)O)c2n3C(C)S2)CC1 (centres undefined),inactive
7,CN(C)c1ccc(C(=C2C=CC(=[N+](C)C)C=C2)c2ccc(N(C)C)cc2)cc1,9.38 µM (active)
8,CCC(=O)O[C@]1(C(=O)CCl)[C@@H](C)C[C@H]2[C@@H]3CCC4=CC(=O)C=C[C@]4(C)[C@@]3(F)[C@@H](O)C[C@@]21C,inactive
9,Cc1nnc(NS(=O)(=O)c2ccc(N)cc2)s1,inactive
10,C[C@@H](CN1CC(=O)NC(=O)C1)N1CC(=O)NC(=O)C1,inactive
11,Nc1[nH]c(=O)ncc1F,inactive
12,OC(Cn1cncn1)(Cn1cncn1)c1ccc(F)cc1F,inactive
13,COc1ccc(C(=O)CC(=O)c2ccc(C(C)(C)C)cc2)cc1,inactive
14,CC(=O)Oc1ccccc1C(=O)Nc1ncc([N+](=O)[O-])s1,inactive
15,CC(C)OC(=O)C(C(=O)OC(C)C)=C1SC=CS1,inactive
16,CCC(C)(C)c1ccc(CC(C)CN2C[C@@H](C)O[C@@H](C)C2)cc1 (some centres undefined),inactive
17,CC(=O)[C@H]1CC[C@H]2[C@@H]3CC=C4C[C@@H](O)CC[C@]4(C)[C@H]3CC[C@]12C,inactive
18,CCCCOc1ccc(CC(=O)NO)cc1,inactive

row,SMILES,Potency
1,CN(CCOc1ccc(CC2SC(=O)NC2=O)cc1)c1ccccn1 (centres undefined),inactive
2,S=P(N1CC1)(N1CC1)N1CC1,inactive
3,Cn1nnc2c(C(N)=O)ncn2c1=O,inactive
4,CC(C)C1CCC(C(=O)N[C@H](Cc2ccccc2)C(=O)O)CC1 (some centres undefined),inactive
5,CCOC(=O)c1ccc(C#Cc2ccc3c(c2)C(C)(C)CCS3)nc1,inactive
6,COCCCOc1cc(C[C@@H](C[C@H](N)[C@@H](O)C[C@H](C(=O)NCC(C)(C)C(N)=O)C(C)C)C(C)C)ccc1OC,inactive
7,NNC(=O)c1ccncc1,inactive
8,CC(C)Cn1cnc2c(N)nc3ccccc3c21,inactive
9,C[C@]12C=CC(=O)C=C1CC[C@@H]1[C@@H]2C(=O)C[C@@]2(C)[C@H]1CC[C@]2(O)C(=O)CO,inactive
10,CCN[C@H]1C[C@H](C)S(=O)(=O)c2sc(S(N)(=O)=O)cc21,inactive
11,COC(c1ccccc1)(c1ccccc1)[C@H](Oc1nc(C)cc(C)n1)C(=O)O,inactive
12,C#CCN[C@@H]1CCc2ccccc21,inactive
13,CCCOc1ccc(C(=O)OCCN(CC)CC)cc1N,inactive
14,NS(=O)(=O)c1cc2c(cc1Cl)NC(C(Cl)Cl)NS2(=O)=O (centres undefined),inactive
15,CC(C)C[C@H](NC(=O)[C@H](CCc1ccccc1)NC(=O)CN1CCOCC1)C(=O)N[C@@H](Cc1ccccc1)C(=O)N[C@@H](CC(C)C)C(=O)[C@@]1(C)CO1,0.0938 µM (active)
16,CNNCc1ccc(C(=O)NC(C)C)cc1,inactive
17,NCCCC(O)(P(=O)(O)O)P(=O)(O)O,inactive
18,O=c1oc2c(O)c(O)cc3c(=O)oc4c(O)c(O)cc1c4c23,inactive

# Source: PubChem BioAssay (NCATS)
